Assay results taken from the supplement of paper PMC10646978.
± gives the standard deviation.

Experiments:
Conditions in all cases: modulator concentration 10 µM
[1] = test system: RAW-Dual (murine macrophage reporter line); test: NF-kB reporter (SEAP) activity fold change vs agonist alone; higher = enhanced NF-kB activity
Method in brief: (§1)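 Overnight stimulation with a PRR agonist followed pre-incubation for 1 hour at 37 °C with compound at 10 μM final. This was done in RAW-Dual murine macrophage reporter cells seeded at 50 000 per well in 384-well plates. NF-κB (SEAP, QUANTI-Blue absorbance at 620 nm) and IRF (Lucia luciferase, QUANTI-Luc luminescence) were read from the supernatant. Each reporter's fold change relative to the mean agonist-only control on the same plate was averaged over replicate plates.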

[2] = test system: RAW-Dual (murine macrophage reporter line); test: IRF reporter (Lucia luciferase) activity fold change vs agonist alone; higher = enhanced IRF activity
Method in brief: as §1

[3] = test system: RAW-Dual (murine macrophage reporter line); test: viability score (confluency relative to resting cells, overnight) (fraction); higher = more viable, active = viable (0.7 or more)
Method in brief: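 In 384-well plates, RAW-Dual macrophages received compound at a final 10 μM overnight. Two confluency masks were then made with IncuCyte software from IncuCyte images of all imaged wells. The viability score is defined as confluency relative to resting cells. Passing the cutoff required both masks to lie above 70% of resting cells.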

[4] = agonist: CpG ODN 1826 0.5 ug/mL

| Structure (SMILES) | NF-kB reporter [1, 4] | NF-kB reporter ([1]; agonist: LPS 0.1 ug/mL) | NF-kB reporter ([1]; agonist: MPLA […]) | IRF reporter ([2]; agonist: 3'3'-cGAMP 10 ug/mL) | IRF reporter ([2]; agonist: LPS 0.1 ug/mL) | IRF reporter ([2]; agonist: MPLA […]) | viability score [3] |
| --- | --- | --- | --- | --- | --- | --- | --- |
| CC1=CCC(C2Nc3ccccc3-c3nnc(SCc4ccc(C)cc4)nc3O2)CC1 (centres undefined) | 1.05 ± 0.13 | 1 ± 0.057 | 0.881 ± 0.053 | 0.978 ± 0.053 | 1.5 ± 0.1 | 1.22 ± 0.15 | 1.01 (active) |
| O=C(NCC1(c2ccc(F)cc2)CCOCC1)c1cnc2ccccc2n1 | 1.01 ± 0.05 | 1.1 ± 0.094 | 1.02 ± 0.12 | 1.08 ± 0.06 | 1.2 ± 0.093 | 1.42 ± 0.12 | 1.01 (active) |
| Clc1ccc(-c2nc(-c3ccc(I)cc3)[nH]c2-c2ccc(Cl)cc2)cc1 | 0.641 ± 0.049 | 0.91 ± 0.1 | 0.985 ± 0.1 | 0.929 ± 0.082 | 1.19 ± 0.24 | 1.27 ± 0.3 | 1.02 (active) |
| Cc1cnc2c(c1NCCCO)c(=O)n(C)c(=O)n2C | 1.1 ± 0.1 | 1.01 ± 0.088 | 1.02 ± 0.027 | 0.881 ± 0.04 | 0.947 ± 0.11 | 0.887 ± 0.21 | 0.995 (active) |
| Cn1ncc(Cl)c1-c1cc(C(=O)N[C@H](CN)Cc2ccc(F)c(F)c2)oc1Cl | 1.13 ± 0.34 | 1.49 ± 0.11 | 1.48 ± 0.14 | 0.363 ± 0.014 | 0.597 ± 0.064 | 0.827 ± 0.079 | 0.661 (inactive) |
| c1ccc2oc(SCCCCSc3nc4ccccc4o3)nc2c1 | 0.959 ± 0.15 | 1.06 ± 0.11 | 0.949 ± 0.089 | 0.821 ± 0.037 | 1.2 ± 0.12 | 1.4 ± 0.15 | 1 (active) |
| CCOC(=O)[C@H](CCc1ccccc1)N[C@@H](C)C(=O)N1CCC[C@H]1C(=O)O.O=C(O)/C=C\C(=O)O | 1.05 ± 0.09 | 1.01 ± 0.11 | 1 ± 0.054 | 1.01 ± 0.085 | 0.916 ± 0.04 | 0.868 ± 0.2 | 1 (active) |
| Cc1ccc(-n2ncc3c(SCC(=O)NC(C)(C)C)ncnc32)c(C)c1 | 1.01 ± 0.082 | 1.16 ± 0.1 | 1.05 ± 0.047 | 0.644 ± 0.026 | 0.95 ± 0.048 | 1.22 ± 0.18 | 0.996 (active) |
| CCOC(=O)C1=C(C)NC(=S)NC1c1ccccc1OCc1ccccc1 (centres undefined) | 0.862 ± 0.069 | 1.05 ± 0.063 | 0.965 ± 0.058 | 0.679 ± 0.09 | 1.25 ± 0.22 | 1.03 ± 0.087 | 1.01 (active) |
| Clc1ccc2c(c1)CCc1cccnc1C2=C1CCNCC1 | 0.345 ± 0.04 | 0.654 ± 0.052 | 0.814 ± 0.048 | 0.505 ± 0.026 | 0.81 ± 0.14 | 0.754 ± 0.15 | 0.36 (inactive) |
| CC1=C(C(=O)OCC(F)(F)C(F)(F)F)C(c2ccccc2)NC(=O)N1 (centres undefined) | 0.847 ± 0.052 | 0.975 ± 0.077 | 0.863 ± 0.053 | 1.31 ± 0.05 | 1.34 ± 0.089 | 1.23 ± 0.23 | 0.934 (active) |
| O=C(c1ccccc1)C1OC1(CBr)c1ccccc1 (centres undefined) | 1.06 ± 0.06 | 0.76 ± 0.052 | 0.663 ± 0.039 | 0.0937 ± 0.0033 | 0.69 ± 0.072 | 0.913 ± 0.17 | 0.833 (active) |
| O=C(NCCCn1ccc2cccnc21)c1ccccc1C(F)(F)F | 0.946 ± 0.091 | 1.1 ± 0.092 | 1.03 ± 0.18 | 1.06 ± 0.056 | 1.16 ± 0.1 | 1.45 ± 0.15 | 0.978 (active) |
| CN(C)c1nc(CNC(=O)CSc2nc3ccccc3o2)nc(N(C)C)n1 | 1.01 ± 0.07 | 1.13 ± 0.12 | 1.01 ± 0.067 | 0.959 ± 0.048 | 1.05 ± 0.063 | 1 ± 0.078 | 0.979 (active) |
| COc1ccccc1OCC(O)CN1CCN(CC(=O)Nc2c(C)cccc2C)CC1 (centres undefined) | 0.99 ± 0.087 | 0.943 ± 0.089 | 1.06 ± 0.056 | 0.967 ± 0.092 | 0.996 ± 0.061 | 0.936 ± 0.078 | 1 (active) |
| COc1ccc(OC)c(Nc2nc(-c3c(C)nc4ncccn34)cs2)c1 | 2.14 ± 0.18 | 1.35 ± 0.12 | 1.09 ± 0.083 | 0.3 ± 0.014 | 0.381 ± 0.035 | 0.361 ± 0.066 | 0.907 (active) |
| COc1ccc(C2CC(=O)C(=Cc3c[nH]c4ccccc34)C(=O)C2)cc1 (centres undefined) | 0.91 ± 0.055 | 1.04 ± 0.11 | 0.905 ± 0.08 | 0.76 ± 0.04 | 1.25 ± 0.11 | 1.1 ± 0.13 | 0.991 (active) |
| CCCCCCc1cc2cc(-c3nc(-c4ccc(Oc5ccccc5)cc4)cs3)c(=O)oc2cc1O | 0.962 ± 0.096 | 1.04 ± 0.085 | 0.946 ± 0.068 | 0.873 ± 0.024 | 1.42 ± 0.22 | 1.12 ± 0.29 | 1.01 (active) |
| CC(CN1c2ccccc2Sc2cccnc21)N(C)C.Cl (centres undefined) | 0.968 ± 0.075 | 0.926 ± 0.11 | 1.07 ± 0.042 | 1.03 ± 0.099 | 0.935 ± 0.14 | 0.921 ± 0.16 | 1 (active) |
| CCOc1ccc(-c2cccc(NC(=O)c3c(F)cccc3F)c2)nn1 | 0.969 ± 0.043 | 1.06 ± 0.088 | 1.13 ± 0.061 | 0.861 ± 0.053 | 1.11 ± 0.21 | 1.23 ± 0.46 | 0.982 (active) |
| ON=C1ON=C(c2ccccc2)C1=NO | 0.867 ± 0.067 | 0.775 ± 0.038 | 0.875 ± 0.078 | 0.176 ± 0.0086 | 1.29 ± 0.078 | 1.42 ± 0.13 | 0.998 (active) |
| COC(=O)C1=C(C#N)NC(C)=C(C(=O)OC(C)C)C1c1cccc([N+](=O)[O-])c1 (centres undefined) | 0.832 ± 0.041 | 1.01 ± 0.097 | 0.929 ± 0.04 | 0.978 ± 0.083 | 1.1 ± 0.068 | 1.19 ± 0.12 | 0.968 (active) |
| COC(=O)C1=C(C)N(Cc2ccccc2)C(=O)C1=Cc1ccc(C)cc1 | 0.59 ± 0.048 | 0.655 ± 0.05 | 0.749 ± 0.069 | 0.4 ± 0.02 | 1.08 ± 0.068 | 0.948 ± 0.092 | 0.998 (active) |
| CC1(C)CCCC2=C1CC1C(=O)NC(=O)C1C2 (centres undefined) | 0.88 ± 0.079 | 0.977 ± 0.076 | 0.948 ± 0.14 | 0.953 ± 0.085 | 1.16 ± 0.2 | 1.32 ± 0.33 | 1.03 (active) |
| O=C(O)c1cccnc1C(=O)O | 1.03 ± 0.087 | 1.04 ± 0.07 | 0.971 ± 0.022 | 0.941 ± 0.052 | 0.981 ± 0.12 | 0.867 ± 0.07 | 1 (active) |
| O=[N+]([O-])c1cc(C(O)(C(F)(F)F)C(F)(F)F)cc([N+](=O)[O-])c1Cl | 1.07 ± 0.085 | 1.03 ± 0.072 | 0.972 ± 0.091 | 0.706 ± 0.029 | 1.22 ± 0.17 | 0.97 ± 0.085 | 0.996 (active) |
| Cc1cccc(C(=O)N2N=C(c3ccccc3)CC2(O)C(F)(F)F)c1 (centres undefined) | 1.29 ± 0.1 | 1.13 ± 0.062 | 1.46 ± 0.087 | 1.58 ± 0.049 | 3.2 ± 0.32 | 1.79 ± 0.12 | 0.254 (inactive) |
